# Test results as given in PubChem BioAssay (NCATS).
# “And” between values parts separate entries of the source, which are not always exact repeats. Equal values may be shown once. Records with an inconclusive call do not appear. The source made the active and inactive calls. Unless noted, calls come from the whole dose curve; as a rule, active = well fitted curve in the direction sought with a large enough effect; inconclusive = small, poorly fitted or top-dose-only effect, or another doubt; inactive = no such curve, though single readings can be large; an effect the other way counts as inactive or inconclusive.
# Legend:
# [1] = target: DNA dC->dU-editing enzyme APOBEC-3G (Homo sapiens) (UniProt Q9HC16); test: qHTS for inhibitors of Vif-A3G interactions: Validation (AID 588379); conditions: Vif-A3G protein interaction assay; series mostly up to 46.1 µM; note: 0% is about no effect
# Method in brief: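 Yellow fluorescence (Ex 488, Em 500-530) of Vif-coexpressing HeLa A3G-eYFP cells, scanned by Acumen cytometer, reports blocked A3G degradation. Cells plated at 700/well overnight at 37 deg C before compound addition, then a further overnight compound incubation at 37 deg C.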
# [2] = target: Cytochrome P450 2C9 (Homo sapiens) (UniProt P11712); test: qHTS Assay for Inhibitors and Substrates of Cytochrome P450 2C9 (AID 883); conditions: recombinant CYP2C9, luciferin-H luminescence, 60 min; series mostly up to 25.6 µM; note: nearly all actives have a fitted effect of over 60% in size; note: potency is the fitted concentration of half-maximal effect
# Method in brief: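 10nM CYP2C9 + 100uM Luciferin-H (=KM), 25mM KPO4; cpd 10 min 37C; NADPH regen, 60 min 37C; stop/detect with P450 Glo-Buffer 20 min; luminescence. Norm. to 57uM sulphaphenazole as full inhibition.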
# [3] = target: Cytochrome P450 2C19 (Homo sapiens) (UniProt P33261); test: qHTS Assay for Inhibitors and Substrates of Cytochrome P450 2C19 (AID 899); conditions: recombinant CYP2C19, luciferin-H EGE luminescence; series mostly up to 57.1 µM; note: potency is the fitted concentration of half-maximal effect; nearly all actives have a fitted effect of over 60% in size
# Method in brief: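 Luminescent read-out of luciferin formed from Luciferin-H EGE (10uM, equal to KM). Enzyme 5nM in 50mM KPO4; compound added, 10 min at 37C, then NADPH regenerating system for 60 min at 37C. Full inhibition defined by 57uM ketoconazole.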
# [4] = Confirmation and Secondary Assay for Modulators of Hemoglobin Beta Chain Splicing at IVS2 654 locus (AID 910); conditions: HeLa EGFP-654 splicing reporter, GFP fluorescence, 48 h; series mostly up to 46.1 µM;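 note: HeLa cells stably carrying EGFP split by mutant beta-globin IVS2-654 intron; % of control where 0% means no effect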
# Method in brief: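 HeLa cells stably expressing EGFP interrupted by β-globin IVS2-654 intron, seeded overnight in Opti-MEM/2% FCS, then treated 2 days at 37 °C. Restored splicing read as total peak GFP intensity per well by laser scanning cytometry (488 nm excitation, 500–520 nm emission); 500 nM antisense PNA as control.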
# [5] = qHTS Assay for Identifying Gametocytocidal Compounds (AID 743244); note: potency is the fitted concentration of half-maximal effect; conditions: P. falciparum 3D7 stage III-V gametocytes, alamarBlue, 72 h; max response: stronger effect = lower value
# Method in brief: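 Stage III–V gametocytes of P. falciparum 3D7 were seeded at 20,000 cells/well onto pre-dispensed compounds. After 72 h, 37 °C, 5% CO2, alamarBlue was added for another 24 h.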
# [6] = qHTS profiling for inhibitors of Plasmodium falciparum (3D7) proliferation (AID 743322);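 note: infected erythrocytes exposed to compound for 72 h before lysis; 100% = DMSO vehicle wells and 0% = 0.29 µM artemisinin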; conditions: P. falciparum 3D7 proliferation; at 9.63 µM (top of the series)
# Method in brief: (§1)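 Parasite DNA was quantified by SYBR Green I fluorescence (ex 485, em 535 nm) after overnight lysis in saponin/Triton buffer at room temperature. Cultures at 0.3% parasitemia and 2.5% hematocrit were first exposed to compound for 72 h at 37 C; signals were normalised to artemisinin (0.29 uM) and vehicle wells.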
# [7] = qHTS profiling for inhibitors of Plasmodium falciparum (DD2) proliferation (AID 743323; call rule not given here); conditions: lower = more inhibition; at 9.63 µM (top of the series)
# Method in brief: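 1536-well qHTS; infected RBCs 0.3% parasitemia/2.5% Hct final; cpd 72 h 37 C 5% CO2; lysis buffer + SYBR Green I, o/n RT dark; FI 485/535; norm. to 0.29 uM artemisinin and DMSO, plate-stack corrected.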
# [8] = qHTS profiling for inhibitors of Plasmodium falciparum (HB3) proliferation (AID 743324); conditions: Plasmodium falciparum HB3 blood-stage proliferation; at 9.63 µM (top of the series);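 note: 100% = DMSO vehicle wells and 0% = artemisinin-treated control wells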
# Method in brief: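 SYBR Green fluorescence (485 ex/535 em) of lysed cultures, incubated overnight at room temperature in the dark, quantifies parasite DNA. Infected erythrocytes at 0.3% parasitemia and 2.5% hematocrit were exposed 72 h; values normalized to DMSO and 0.29 uM artemisinin controls.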
# [9] = qHTS profiling of the MIPE4 collection as inhibitors of Plasmodium falciparum (3D7) proliferation (AID 743344; call rule not given here;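 note: scaled between DMSO vehicle wells and 0.29 µM artemisinin as full inhibition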); conditions: P. falciparum 3D7 in erythrocytes, SYBR Green DNA fluorescence, 72 h; at 9.64 µM (top of the series)
# Method in brief: as §1
# [10] = qHTS profiling of the MIPE4 collection as inhibitors of Plasmodium falciparum (DD2) proliferation (AID 743345; call rule not given here); conditions: P. falciparum Dd2 in erythrocytes, SYBR Green DNA, 72 h; at 9.64 µM (top of the series)
# Method in brief: as §1
# [11] = qHTS profiling of the MIPE4 collection as inhibitors of Plasmodium falciparum (DD2) proliferation (Rep 2) (AID 743346; call rule not given here); conditions: P. falciparum Dd2 in erythrocytes, SYBR Green DNA, 72 h; at 9.64 µM (top of the series)
# Method in brief: as §1
# [12] = qHTS profiling of the MIPE4 collection as inhibitors of Plasmodium falciparum (HB3) proliferation (AID 743347; call rule not given here;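 note: plate controls were DMSO vehicle wells for no effect and artemisinin wells for full effect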); conditions: P. falciparum HB3 in erythrocytes, SYBR Green DNA, 72 h; at 9.64 µM (top of the series)
# Method in brief: as §1
# Sequence of Cytochrome P450 2C19 (Homo sapiens) (P33261 whole entry, looked up): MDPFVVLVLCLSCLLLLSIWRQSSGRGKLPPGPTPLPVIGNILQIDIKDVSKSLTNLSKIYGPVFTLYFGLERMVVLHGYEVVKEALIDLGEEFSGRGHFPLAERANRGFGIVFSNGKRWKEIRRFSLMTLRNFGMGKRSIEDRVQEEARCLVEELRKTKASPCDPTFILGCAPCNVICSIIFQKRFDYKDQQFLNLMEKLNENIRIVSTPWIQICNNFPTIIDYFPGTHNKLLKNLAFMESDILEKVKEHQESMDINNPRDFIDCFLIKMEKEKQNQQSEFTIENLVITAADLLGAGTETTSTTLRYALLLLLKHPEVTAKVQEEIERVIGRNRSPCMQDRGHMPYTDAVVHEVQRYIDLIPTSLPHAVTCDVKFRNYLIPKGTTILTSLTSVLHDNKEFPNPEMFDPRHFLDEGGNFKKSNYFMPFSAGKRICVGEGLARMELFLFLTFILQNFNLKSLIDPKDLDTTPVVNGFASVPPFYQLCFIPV
# Sequence of DNA dC->dU-editing enzyme APOBEC-3G (Homo sapiens) (Q9HC16 whole entry, looked up): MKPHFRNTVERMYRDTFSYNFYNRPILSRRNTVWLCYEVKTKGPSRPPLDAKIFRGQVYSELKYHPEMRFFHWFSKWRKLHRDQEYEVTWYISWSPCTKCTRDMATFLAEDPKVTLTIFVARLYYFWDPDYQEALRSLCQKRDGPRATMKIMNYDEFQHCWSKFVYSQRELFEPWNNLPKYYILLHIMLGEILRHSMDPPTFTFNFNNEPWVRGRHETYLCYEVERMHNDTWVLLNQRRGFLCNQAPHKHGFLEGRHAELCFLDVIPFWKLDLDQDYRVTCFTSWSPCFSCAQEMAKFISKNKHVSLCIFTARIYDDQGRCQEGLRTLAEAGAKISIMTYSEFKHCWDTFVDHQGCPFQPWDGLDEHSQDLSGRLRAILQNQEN
# Sequence of Cytochrome P450 2C9 (Homo sapiens) (P11712 whole entry, looked up): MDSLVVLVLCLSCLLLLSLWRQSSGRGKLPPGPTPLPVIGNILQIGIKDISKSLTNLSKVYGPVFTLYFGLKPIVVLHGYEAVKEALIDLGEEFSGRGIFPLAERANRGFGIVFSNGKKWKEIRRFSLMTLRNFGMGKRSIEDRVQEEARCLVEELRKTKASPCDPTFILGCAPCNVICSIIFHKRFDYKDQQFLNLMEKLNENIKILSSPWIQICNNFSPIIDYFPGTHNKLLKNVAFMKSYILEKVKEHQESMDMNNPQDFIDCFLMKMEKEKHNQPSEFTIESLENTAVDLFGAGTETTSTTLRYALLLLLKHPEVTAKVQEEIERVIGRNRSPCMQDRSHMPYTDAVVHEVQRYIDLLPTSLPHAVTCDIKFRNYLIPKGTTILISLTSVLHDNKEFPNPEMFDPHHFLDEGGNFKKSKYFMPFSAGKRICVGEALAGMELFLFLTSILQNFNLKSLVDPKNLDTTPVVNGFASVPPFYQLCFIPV
compound,measurement,setting,value
Cc1ccc2c(c1)c1c3n2CCN[C@H]3CCC1,outcome,[1],inactive
CCOC(=O)C1=C(C)NC(C)=C(C(=O)OC)[C@@H]1c1cccc([N+](=O)[O-])c1,Potency,[2],316 nM (active)
same,Potency,[3],0.126 µM (active)
Nc1ccn([C@@H]2CC[C@H](CO)O2)c(=O)n1,Potency,[2],inactive
CS(=O)(=O)Nc1cccc(-c2nc(Nc3ccccc3)c3ccccc3n2)c1,Potency,[4],inactive
CC(=C(CCOP(=O)(O)O)SC(=O)c1ccccc1)N(C=O)Cc1cnc(C)nc1N,Potency,[4],inactive
CC(=O)CC(=O)[C@@]1(O)CC[C@@H]2[C@@H]3C=C(C)C4=CC(=O)CC[C@@H]4[C@H]3CC[C@]21C,Potency,[3],5.01 µM (active)
O[C@H](c1cc(C(F)(F)F)nc2c(C(F)(F)F)cccc12)[C@H]1CCCCN1,Potency,[5],89.4 nM (active)
same,remaining parasite growth % (stronger effect = lower value),[6],-0.0865%
same,"activity, percent of control",[7],1.34%
same,"remaining proliferation (% of control), lower = more inhibition",[8],0.677%
same,"parasite growth, % of DMSO control",[9],8.08%
same,"parasite growth remaining, % of DMSO control (lower = more inhibition)",[10],8.4%
same,"parasite growth, % of control (lower = inhibition)",[11],18.7%
same,"growth, % of control",[12],4.87%
COc1ccc([C@@H]2CC(=O)c3c(O)cc(O)cc3O2)cc1O,Potency,[3],5.01 µM (active) and 7.94 µM (active)
same,outcome,[1],inactive
Fc1ccc(Nc2nc(-c3cccnc3)nc3ccccc23)cc1,Potency,[4],inactive
C#C[C@]1(O)CC[C@@H]2[C@H]3CCC4=CCCC[C@@H]4[C@@H]3CC[C@@]21C,Potency,[3],3.98 µM (active)
COc1cc(C2Oc3cc(C4Oc5cc(O)cc(O)c5C(=O)C4O)ccc3OC2CO)ccc1O (stereo unspecified),Potency,[4],inactive
CO[C@@H]1C=CO[C@]2(C)Oc3c(C)c(O)c4c(O)c(c(C=NN5CCN(C)CC5)c(O)c4c3C2=O)NC(=O)C(C)=CC=C[C@H](C)[C@H](O)[C@H](C)[C@H](O)[C@H](C)[C@H](OC(C)=O)[C@H]1C,remaining parasite growth % (stronger effect = lower value),[6],5.75%
same,"activity, percent of control",[7],4.21%
same,"parasite growth, % of DMSO control",[9],5.98%
same,"parasite growth remaining, % of DMSO control (lower = more inhibition)",[10],11.9%
same,"parasite growth, % of control (lower = inhibition)",[11],22.5%
same,"growth, % of control",[12],5.71%
